{"source": "the supplement of paper PMC8728848", "binders": {"B1": {"name": "Gal 2 (Homo sapiens), P05162 (protein)", "chain": "MTGELEVKNMDMKPGSTLKITGSIADGTDGFVINLGQGTDKLNLHFNPRFSESTIVCNSLDGSNWGQEQREDHLCFSPGSEVKFTVTFESDKFKVKLPDGHELTFPNRLGHSHLSYLSVRGGFNMSSFKLKE"}}, "assay_in_all_cases": "glycan array binding signal (z-score within array); higher = stronger binding", "conditions_in_all_cases": "glycan notation: IUPAC condensed, linker removed", "key": {"[1]": {"target": "Fuc(a1-2)Gal(b1-3)GalNAc(b1-3)Gal(b1-4)Glc", "summary_of_the_method": "(§1)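 The Consortium for Functional Glycomics database supplied 3228 glycan arrays, of which those lacking an available protein sequence were dropped. The binding signal, a within-array Z-score, was averaged across arrays of the same protein sequence and across linkers. Negative scores can be read as non-binding.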"}, "[2]": {"target": "Fuc(a1-2)Gal(b1-3)GlcNAc(b1-3)Gal(b1-4)Glc", "summary_of_the_method": "as §1"}, "[3]": {"target": "Fuc(a1-2)Gal(b1-3)GlcNAc(b1-3)[Fuc(a1-2)Gal(b1-3)GlcNAc(b1-6)]GalNAc", "summary_of_the_method": "as §1"}, "[4]": {"target": "Fuc(a1-2)Gal(b1-3)[Fuc(a1-4)]GlcNAc(b1-2)Man(a1-3)[Fuc(a1-2)Gal(b1-3)[Fuc(a1-4)]GlcNAc(b1-2)Man(a1-6)]Man(b1-4)GlcNAc(b1-4)[Fuc(a1-6)]GlcNAc(b1-4)[Fuc(a1-6)]GlcNAc", "summary_of_the_method": "as §1"}, "[5]": {"target": "Fuc(a1-2)Gal(b1-4)GlcNAc(b1-3)Gal(b1-4)GlcNAc", "summary_of_the_method": "as §1"}, "[6]": {"target": "Fuc(a1-2)Gal(b1-4)GlcNAc(b1-3)Gal(b1-4)GlcNAc(b1-3)Gal(b1-4)GlcNAc", "summary_of_the_method": "as §1"}, "[7]": {"target": "Fuc(a1-2)Gal3S(b1-4)GlcNAc", "summary_of_the_method": "as §1"}, "[8]": {"target": "Fuc(a1-2)Gal6S(b1-4)Glc6S", "summary_of_the_method": "as §1"}, "[9]": {"target": "Fuc(a1-2)[Gal(a1-3)]Gal(b1-4)GlcNAc", "summary_of_the_method": "as §1"}, "[10]": {"target": "Fuc(a1-2)[Gal(a1-3)]Gal(b1-4)GlcNAc(b1-2)Man(a1-3)[Fuc(a1-2)[Gal(a1-3)]Gal(b1-4)GlcNAc(b1-2)Man(a1-6)]Man(b1-4)GlcNAc(b1-4)[Fuc(a1-6)]GlcNAc", "summary_of_the_method": "as §1"}, "[11]": {"target": "Fuc(a1-2)[GalNAc(a1-3)]Gal(b1-3)GlcNAc", "summary_of_the_method": "as §1"}, "[12]": {"target": "Fuc(a1-2)[GalNAc(a1-3)]Gal(b1-4)GlcNAc", "summary_of_the_method": "as §1"}, "[13]": {"target": "Fuc(a1-2)[GalNAc(a1-3)]Gal(b1-4)GlcNAc(b1-2)Man", "summary_of_the_method": "as §1"}, "[14]": {"target": "Fuc(a1-2)[GalNAc(a1-3)]Gal(b1-4)[Fuc(a1-3)]GlcNAc(b1-3)GalNAc", "summary_of_the_method": "as §1"}, "Fuc(a1-3)GlcNAc": {"target": "Fuc(a1-3)GlcNAc", "summary_of_the_method": "as §1"}, "[15]": {"target": "Gal(a1-3)Gal(b1-3)GlcNAc(b1-2)Man(a1-3)[Gal(a1-3)Gal(b1-3)GlcNAc(b1-2)Man(a1-6)]Man(b1-4)GlcNAc(b1-4)GlcNAc", "summary_of_the_method": "as §1"}, "[16]": {"target": "Gal(a1-4)Gal(b1-4)GlcNAc(b1-3)Gal(b1-4)Glc", "summary_of_the_method": "as §1"}, "Gal(b1-3)Gal": {"target": "Gal(b1-3)Gal", "summary_of_the_method": "as §1"}, "[17]": {"target": "Gal(b1-3)GalNAc(a1-3)[Fuc(a1-2)]Gal(b1-4)GlcNAc", "summary_of_the_method": "as §1"}, "[18]": {"target": "Gal(b1-3)GlcNAc(a1-3)Gal(b1-4)GlcNAc", "summary_of_the_method": "as §1"}, "[19]": {"target": "Gal(b1-3)GlcNAc(b1-3)Gal(b1-4)Glc", "summary_of_the_method": "as §1"}, "[20]": {"target": "Gal(b1-3)GlcNAc(b1-3)Gal(b1-4)GlcNAc", "summary_of_the_method": "as §1"}, "[21]": {"target": "Gal(b1-3)[Fuc(a1-4)]GlcNAc(b1-3)Gal(b1-4)[Fuc(a1-3)]GlcNAc", "summary_of_the_method": "as §1"}, "[22]": {"target": "Gal(b1-3)[Neu5Ac(b2-6)]GalNAc", "summary_of_the_method": "as §1"}, "[23]": {"target": "Gal(b1-4)GalNAc(a1-3)[Fuc(a1-2)]Gal(b1-4)GlcNAc", "summary_of_the_method": "as §1"}, "[24]": {"target": "Gal(b1-4)GlcNAc(b1-2)Man(a1-3)[Gal(b1-4)GlcNAc(b1-2)Man(a1-6)][GlcNAc(b1-4)]Man(b1-4)GlcNAc(b1-4)[Fuc(a1-6)]GlcNAc", "summary_of_the_method": "as §1"}, "GalNAc(a1-3)Gal": {"target": "GalNAc(a1-3)Gal", "summary_of_the_method": "as §1"}, "Glc(a1-6)Glc(a1-6)Glc": {"target": "Glc(a1-6)Glc(a1-6)Glc", "summary_of_the_method": "as §1"}, "[25]": {"target": "GlcNAc(a1-4)Gal(b1-4)GlcNAc(b1-3)Gal(b1-4)GlcNAc", "summary_of_the_method": "as §1"}, "[26]": {"target": "GlcNAc(b1-2)Man(a1-3)[GlcNAc(b1-4)][GlcNAc(b1-2)Man(a1-6)]Man(b1-4)GlcNAc(b1-4)GlcNAc", "summary_of_the_method": "as §1"}, "[27]": {"target": "GlcNAc(b1-3)[GlcNAc(b1-6)]GlcNAc(b1-4)GlcNAc", "summary_of_the_method": "as §1"}, "[28]": {"target": "GlcNAc(b1-6)Gal(b1-4)GlcNAc", "summary_of_the_method": "as §1"}, "Man(b1-4)GlcNAc": {"target": "Man(b1-4)GlcNAc", "summary_of_the_method": "as §1"}, "[29]": {"target": "Neu5Ac(a2-3)Gal(b1-3)[Fuc(a1-4)]GlcNAc", "summary_of_the_method": "as §1"}, "[30]": {"target": "Neu5Ac(a2-3)Gal(b1-4)GlcNAc(b1-3)Gal(b1-4)GlcNAc", "summary_of_the_method": "as §1"}, "[31]": {"target": "Neu5Ac(a2-3)Gal(b1-4)GlcNAc(b1-3)Gal(b1-4)GlcNAc(b1-3)Gal(b1-4)GlcNAc(b1-2)Man(a1-3)[Neu5Ac(a2-3)Gal(b1-4)GlcNAc(b1-3)Gal(b1-4)GlcNAc(b1-3)Gal(b1-4)GlcNAc(b1-2)Man(a1-6)]GalNAc", "summary_of_the_method": "as §1"}, "[32]": {"target": "Neu5Ac(a2-3)Gal(b1-4)[Fuc(a1-3)]GlcNAc(b1-3)Gal(b1-4)GlcNAc", "summary_of_the_method": "as §1"}, "[33]": {"target": "Neu5Ac(a2-6)Gal(b1-4)GlcNAc(b1-2)Man(a1-3)[GlcNAc(b1-4)][Neu5Ac(a2-6)Gal(b1-4)GlcNAc(b1-2)Man(a1-6)]Man(b1-4)GlcNAc(b1-4)GlcNAc", "summary_of_the_method": "as §1"}, "[34]": {"target": "Neu5Ac(a2-6)Gal(b1-4)GlcNAc(b1-2)Man(a1-6)[Man(a1-3)]Man(b1-4)GlcNAc(b1-4)GlcNAc", "summary_of_the_method": "as §1"}, "[35]": {"target": "Neu5Ac(a2-6)Gal(b1-4)GlcNAc(b1-3)Gal(b1-4)GlcNAc(b1-2)Man(a1-3)[Neu5Ac(a2-6)Gal(b1-4)GlcNAc(b1-3)Gal(b1-4)GlcNAc(b1-2)Man(a1-6)]GalNAc", "summary_of_the_method": "as §1"}, "[36]": {"target": "Neu5Ac(a2-6)Gal(b1-4)GlcNAc(b1-6)[Gal(b1-3)GlcNAc(b1-3)]Gal(b1-4)Glc", "summary_of_the_method": "as §1"}, "[37]": {"target": "Neu5Ac(b2-6)Gal(b1-4)GlcNAc", "summary_of_the_method": "as §1"}, "[38]": {"target": "Neu5Gc(a2-3)Gal(b1-4)[Fuc(a1-3)]GlcNAc", "summary_of_the_method": "as §1"}}, "note": "Shown is part of a subset that was picked to be rich in the strongest signals.", "data": [{"binder": "B1", "values": [{"measurement": "glycan array binding signal (z-score)", "setting": "[1]", "result": 3.12}, {"measurement": "glycan array binding signal (z-score)", "setting": "[2]", "result": 2.35}, {"measurement": "glycan array binding signal (z-score)", "setting": "[3]", "result": -0.048}, {"measurement": "glycan array binding signal (z-score)", "setting": "[4]", "result": 0.137}, {"measurement": "glycan array binding signal (z-score)", "setting": "[5]", "result": 2.16}, {"measurement": "glycan array binding signal (z-score)", "setting": "[6]", "result": 2.4}, {"measurement": "glycan array binding signal (z-score)", "setting": "[7]", "result": -0.17}, {"measurement": "glycan array binding signal (z-score)", "setting": "[8]", "result": -0.193}, {"measurement": "glycan array binding signal (z-score)", "setting": "[9]", "result": 2.52}, {"measurement": "glycan array binding signal (z-score)", "setting": "[10]", "result": 8.45}, {"measurement": "glycan array binding signal (z-score)", "setting": "[11]", "result": 3.75}, {"measurement": "glycan array binding signal (z-score)", "setting": "[12]", "result": 5.89}, {"measurement": "glycan array binding signal (z-score)", "setting": "[13]", "result": 13.5}, {"measurement": "glycan array binding signal (z-score)", "setting": "[14]", "result": -0.08}, {"measurement": "glycan array binding signal (z-score)", "setting": "Fuc(a1-3)GlcNAc", "result": -0.254}, {"measurement": "glycan array binding signal (z-score)", "setting": "[15]", "result": -0.222}, {"measurement": "glycan array binding signal (z-score)", "setting": "[16]", "result": -0.229}, {"measurement": "glycan array binding signal (z-score)", "setting": "Gal(b1-3)Gal", "result": -0.268}, {"measurement": "glycan array binding signal (z-score)", "setting": "[17]", "result": 9.48}, {"measurement": "glycan array binding signal (z-score)", "setting": "[18]", "result": -0.111}, {"measurement": "glycan array binding signal (z-score)", "setting": "[19]", "result": 0.74}, {"measurement": "glycan array binding signal (z-score)", "setting": "[20]", "result": 0.837}, {"measurement": "glycan array binding signal (z-score)", "setting": "[21]", "result": -0.269}, {"measurement": "glycan array binding signal (z-score)", "setting": "[22]", "result": -0.237}, {"measurement": "glycan array binding signal (z-score)", "setting": "[23]", "result": 5.71}, {"measurement": "glycan array binding signal (z-score)", "setting": "[24]", "result": -0.215}, {"measurement": "glycan array binding signal (z-score)", "setting": "GalNAc(a1-3)Gal", "result": -0.281}, {"measurement": "glycan array binding signal (z-score)", "setting": "Glc(a1-6)Glc(a1-6)Glc", "result": -0.2}, {"measurement": "glycan array binding signal (z-score)", "setting": "[25]", "result": -0.28}, {"measurement": "glycan array binding signal (z-score)", "setting": "[26]", "result": -0.084}, {"measurement": "glycan array binding signal (z-score)", "setting": "[27]", "result": -0.396}, {"measurement": "glycan array binding signal (z-score)", "setting": "[28]", "result": -0.272}, {"measurement": "glycan array binding signal (z-score)", "setting": "Man(b1-4)GlcNAc", "result": -0.273}, {"measurement": "glycan array binding signal (z-score)", "setting": "[29]", "result": -0.214}, {"measurement": "glycan array binding signal (z-score)", "setting": "[30]", "result": -0.292}, {"measurement": "glycan array binding signal (z-score)", "setting": "[31]", "result": 0.02}, {"measurement": "glycan array binding signal (z-score)", "setting": "[32]", "result": -0.229}, {"measurement": "glycan array binding signal (z-score)", "setting": "[33]", "result": -0.169}, {"measurement": "glycan array binding signal (z-score)", "setting": "[34]", "result": -0.12}, {"measurement": "glycan array binding signal (z-score)", "setting": "[35]", "result": -0.008}, {"measurement": "glycan array binding signal (z-score)", "setting": "[36]", "result": -0.21}, {"measurement": "glycan array binding signal (z-score)", "setting": "[37]", "result": -0.244}, {"measurement": "glycan array binding signal (z-score)", "setting": "[38]", "result": -0.212}]}]}
